TWEAK-Fn14 inh: inhibitors of TWEAK-Fn14 signaling, primary screen, luciferase reporter cells, uHTS; TWEAK-stimulated Fn14 reporter cells, luciferase luminescence, 8 h; inhibition, % at 10 µM; hit rate 2% among 360,000; AID 1159606, 2016; in the data active = inhibition above about 50%
Peg3 promoter: Peg3 promoter-driven luciferase inhibitors, primary screen, cell-based, HeLa, luciferase luminescence. HeLa PEG-Prom luciferase reporter, overnight. inhibition, % at 20 µM. hit rate 1.7% among 360,000. AID 588405, 2011;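 active = inhibition of at least 50% at 20 µM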
HIF-2a inh: HIF-2a reporter inhibitors, primary screen, luminescence, 786-0 RCC cells; hit rate 0.72% among 360,000; 786-0 RCC cells HIF-2a reporter, luciferase luminescence, overnight; inhibition, % at 18.8 µM; AID 624352, 2012;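 active = inhibition of the luminescence signal of 40% or more relative to plate controls, in a single-dose primary screen at 18.75 µM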
TROY NFkB inh: inhibitors of TROY-driven NF-kB signaling, primary screen, Q293 LMP1-TROYcd cells, NF-kB luciferase, uHTS; Q293 LMP1-TROYcd NF-kB luciferase reporter, 4 h; inhibition, % at 10 µM; hit rate 0.98% among 360,000; AID 1347056, 2019;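 active = compounds whose plate-normalised and pattern-corrected inhibition of the luciferase reporter signal at the single screening dose is 50% or more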
CF NFkB block: inhibitors of PAF-induced NF-kB signaling, primary screen, cell-based, GFP fluorescence, uHTS | hit rate 0.86% among 360,000 | KKLEB NF-kB-GFP reporter, GFP fluorescence overnight | inhibition, % at 5 µM;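 active = at least 50% inhibition at 5 µM, scaled per plate between neutral and stimulator controls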;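 note: PAF is a Pseudomonas aeruginosa culture filtrate used as stimulus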
KKLEB cytotox: cytotoxicity in KKLEB CF airway cells, primary screen, cytotoxicity control for CF NF-kB inhibitor project, cell-based, uHTS, fluorescence assay plates. AID 602141, 2011. hit rate 0.36% among 360,000. KKLEB CF airway cells viability, ATPlite luminescence, overnight; hits give low values; cells stimulated with P. aeruginosa culture filtrate. activity change (cytotoxicity), % at 5 µM;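 active = corrected activity change at or below -50% at 5 µM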
A number is an active result; – = inactive; · = not tested or not shown. Only some compounds are listed: those with a hit (about 4% of all), similar ones and a draw of the others.

SMILES	TWEAK-Fn14 inh	Peg3 promoter	HIF-2a inh	TROY NFkB inh	CF NFkB block	KKLEB cytotox
O=C(c1cc(-c2ccc(Cl)cc2Cl)on1)N1CCOCC1	71	–	–	–	–	–
CCc1cccc(OCC(=O)Nc2ccc(C)c(S(=O)(=O)N3CCCCCC3)c2)c1	50	–	–	–	–	–
Cc1cc(C)cc(NS(=O)(=O)c2c(C)[nH]c(=O)[nH]c2=O)c1	–	–	–	–	–	–
CCOc1ccc(NC(=O)CN(C)C(=O)c2ccncc2)cc1OCC	68.4	–	–	–	–	–
COc1ccc(S(=O)(=O)Nc2ccccc2N2CCOCC2)cc1OC	–	–	–	–	–	–
COc1ccccc1N1CCN(S(=O)(=O)CCNC(=O)CC2CCCCC2)CC1	–	–	–	–	–	–
C(=N\N=C\c1ccccn1)/c1ccccn1	–	–	–	–	–	–
COc1ccccc1OCC(=O)/C=C1/N(C)c2ccccc2C1(C)C	–	–	–	–	–	–
OC(CNCCc1ccc(C(F)(F)F)cc1)COC(c1ccccc1)c1ccccc1 (centres undefined)	–	111	–	–	–	–
CC(C)CC(N)c1csc(NC(=O)C(c2ccccc2)c2ccccc2)n1 (centres undefined)	–	95.0	–	–	–	–
Cc1c(C(=O)N(C)Cc2ccccc2)oc2ccc(S(=O)(=O)N3CCCC3)cc12	–	–	–	–	–	–
CCCC(NCC(O)COc1ccc(-c2ccccc2)cc1)c1ccccc1 (centres undefined)	–	78.8	–	–	–	–
COc1ccc(C(=O)N2CCCC(C(=O)O)C2)c2ccccc12 (centres undefined)	–	–	–	–	–	–
O=C(Nc1ccc(CN2CCOCC2)cc1)c1ccc(-c2cc(Cl)ccc2Cl)o1	75.8	–	–	50.9	–	–
COc1ccc(-c2csc(NC(=O)CSc3nc(SC)ns3)n2)cc1	68.7	–	–	54.1	–	–
CCOc1ccc(-c2nnc(-c3ccccc3)o2)cc1	81.2	–	–	–	–	–
CCOC(=O)c1ccc(NC(=O)c2ccc[n+]([O-])c2)cc1	–	–	–	–	–	–
CC(=O)c1c(C)[nH]c(C(=O)Nc2nc(-c3ccc(Cl)cc3)cs2)c1C	68	–	–	58	–	–
COc1ccc(N/C=C2\CCc3ccccc3C2=O)cc1	87.1	–	–	70.2	–	–
CS(=O)(=O)c1ccc2nc(NC(=O)c3ccco3)sc2c1	–	–	–	–	–	–
O=C(COC(=O)c1ccc(S(=O)(=O)N2CCCC2)cc1)Nc1ccccc1	–	–	–	–	–	–
CC[N+](C)(C)CC/C=C1/c2ccccc2Sc2ccc(Cl)cc21	–	–	–	–	–	–
O=C(CN1CCN(C(=O)c2c(F)cccc2F)CC1)Nc1ccccc1C(F)(F)F	–	–	–	–	–	–
O=C(O)CSc1ncnc2scc(-c3ccccc3)c12	–	–	–	–	–	–
CCN(CC)CCCN(Cc1cc2cc3c(cc2[nH]c1=O)OCCO3)C(=O)Nc1ccccc1	–	–	–	78.0	–	–
SMILES	TWEAK-Fn14 inh	Peg3 promoter	HIF-2a inh	TROY NFkB inh	CF NFkB block	KKLEB cytotox
Cc1cc(C)c(C(=O)NC2CCCc3c2cnn3-c2ccc(C)c(C)c2)c(=O)[nH]1 (centres undefined)	–	–	–	–	–	–
COc1cccc(C(=O)N[C@@H](C)C(=O)N2CCC3(CC2)NCCc2[nH]cnc23)c1	–	–	–	–	–	–
c1ccc(COc2cccc(-c3cc4nc(NCCc5ccncc5)ccn4n3)c2)cc1	61.0	–	–	–	–	–
C=CCN(C(=O)CSc1nc2c(sc3ccccc32)c(=O)n1CCN(CC)CC)c1ccccc1	–	63.6	–	–	–	–
COc1ccc(/C(C)=N/NC(=S)NCCc2ccccc2)c(O)c1	–	–	–	–	–	–
O=C(O)c1cccc(NC(=S)NC(NC(=O)c2cccc([N+](=O)[O-])c2)C(Cl)(Cl)Cl)c1 (centres undefined)	–	–	–	–	–	–
COc1ccc(CCNC(=O)c2cnccn2)cc1	–	–	–	–	–	–
COc1ccc(-c2cc(C(=O)N3CCCC3)no2)cc1	57	–	–	59	–	–
CN(C(=O)c1cccc(NC(=O)Cc2ccc(NC(=O)C3CCCN(C(=O)CCc4ccccc4)C3)cc2)c1)C1CCCC1 (centres undefined)	53	–	–	–	–	–
CC(=O)c1ccc(OCCCC(=O)Nc2ccc(C)c(S(=O)(=O)N3CCCCC3)c2)cc1	51	–	–	–	–	–
Cc1ccc(C(=O)OC(C)C(=O)NC2CCCCC2)cc1S(=O)(=O)N1CCCCC1 (centres undefined)	–	–	–	–	–	–
CC1(C(=O)Nc2ccc(Cl)c(Cl)c2)CCN1Cc1ccccc1OC(F)F (centres undefined)	–	–	–	–	–	–
Cc1cc(C(=O)CCl)c(C)n1CCc1ccc(F)cc1	–	56	–	–	–	–
CCOC(=O)c1c(C)[nH]c(C(=O)OCC(=O)NC2CCS(=O)(=O)C2)c1C (centres undefined)	87	–	–	·	–	–
O=C(N/N=C/c1cc2cc3c(cc2nc1Cl)OCCO3)c1ccccc1O	–	–	–	–	–	–
CC(O)(c1ccc(F)c(F)c1)c1nc(-c2cnc3ccccc3c2)cs1 (centres undefined)	55.2	–	–	–	–	–
CCn1cc(CNCc2cn(C)nc2-c2ccc(C3CCCCC3)cc2)cn1	–	68	–	–	–	–
O=C(NC(=S)Nc1nc2ccc(F)cc2s1)c1ccco1	–	–	–	–	–	-70.8
N#CC(c1ccccc1)c1ccc2c(C(F)(F)F)cc(C(F)(F)F)nc2n1 (centres undefined)	53	–	–	59	–	–
O=C(O)c1ncc(-c2ccccc2)cn1	–	–	–	–	–	–
Cc1nnc(NC(=O)c2ccc(S(=O)(=O)N3CCc4ccccc4C3)cc2)o1	–	–	–	–	–	–
Cc1cc(C(=O)OCC(=O)Nc2ccccc2C(F)(F)F)on1	–	–	–	–	–	–
CCOC(=O)C1(CCCc2ccccc2)CCN(C2CCSCC2)CC1	55	–	–	–	–	–
Cc1ccc(NC(=O)COc2cccc(Oc3ccccc3)c2)cc1S(=O)(=O)N1CCOCC1	–	–	–	–	–	–
COc1cc2c(cc1OC)C(=O)C(Br)CC2 (centres undefined)	–	65	–	–	70	–

Source: PubChem BioAssay (Sanford-Burnham Center for Chemical Genomics)
